Measured values as given in PubChem BioAssay AID1508600 (Functional Genomics Laboratory (NCATS/FGL), 2020).
The campaign covered roughly 53,000 sequences. About 3,700 (7%) were called active. The full list was thinned out, with actives kept by preference. A number with no mark means an inactive call.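 Rule for the calls: active = gene knockdowns whose robust z-score for IL-1 alpha signal is at least 2 or at most -2, so actives lie on both sides; inactive = the rest.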

Test: Components of the Cytosolic LPS Sensing Pathway: Gene Identification via Genome-wide siRNA Screen;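 note: robust z of the log signal after scaling to non-targeting control siRNA wells of the plate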
Settings: RAW264.7 macrophages, IL-1a HTRF, actives lie on both sides, screened at 100 nM (by protocol), cells primed 5 h with Pam3CSK4 first
How it was run: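 Using IL-1a HTRF as read-out, the screen measured release from RAW264.7 cells after 48h siRNA knockdown (100 nM), 5 h Pam3CSK4 priming and 24 h cytosolic LipidA. Values were expressed relative to negative-control wells as robust z-scores.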

Row | Sequence | z-score
1 | CGUGGGCCUAUGCUUGUCATT against Tsc1 | 0.32
2 | GGACCAAGGCUUGGAUCUUTT against Magea6 | 0.527
3 | GGACACUGUACUCAAACCUTT against Cntnap5b | -2.86 (active)
4 | GGAGAAAGCUGCUCAUGAATT against Caml | -0.477
5 | CCCACUGGUUUGUUUAAACTT against Hbegf | 0.555
6 | GAUCGAAGCCUAAGACCGCTT against Cypt3 | -0.578
7 | GGCAGAUGUGUUUGCUUUUTT against Pbk | 3.51 (active)
8 | GGUCUUUGAGUCUACACAGTT against Pde4dip | -2.52 (active)
9 | GGGCAUGAGAAAUCCACAGTT against Rhox9 | -1.23
10 | GGAAAUGACCUACGAAGAATT against Pfkfb4 | -1.26
11 | CCUCUUUGGGACUAUAGACTT against Olfr1357 | -0.378
12 | GAGCCAAGUACCAUCUAUATT against Olfr389 | 2.28 (active)
13 | GGCUUUUGAGAUUGCUAAATT against Mfap3l | -0.491
14 | GCAAGAUUGGAAUGCUCCATT against 3830403N18Rik | 0.309
15 | GGUAUUUAAUGGAAGCCUGTT against Acp7 | -0.537
16 | GGAAUAAUCCCAGAAUCAGTT against Stard6 | 0.0758
17 | CCUGAUCUUAAACAAAGAATT against 2610507B11Rik | -0.742
18 | GGAAUUUGUGAAAAGAAGUTT against Aldh1a2 | -0.923
19 | GCUUACAUCCAAGCCGUCUTT against Prss41 | 0.283
20 | GGACGAAAUCUUGUCUGAUTT against Atg4b | 2.59 (active)
21 | GGACAUUGCCCACAUGACCTT against Rnf227 | -0.15
22 | GGUUGCACUCAUCUUAAAATT against Zfp9 | 1.59

Row | Sequence | z-score
23 | GGGCUUAUUCUGUUAAUAGTT against Mttp | -0.215
24 | GGAAAGGAGAAGAGAAAUGTT against Scyl1 | 1.18
25 | GCUAGGGAUUUACCUCUUCTT against Gpr65 | 0.743
26 | GCUUAUAGUUCAGUUUUUGTT against Ints8 | 0.835
27 | GGAAGAAUCCUCCAUGGAGTT against Mrpl24 | 1.35
28 | GGAGGUUUUUUUGUUUUGUTT against Serpinb13 | -0.614
29 | CCAAGUCAGUGCUGUAAAGTT against F830104G03Rik | -1.58
30 | GCUACUGCAUUCUCUAUCATT against Actl9 | 1.94
31 | GGGUAUUCAUGAUGUCUUUTT against Kctd6 | 1.39
32 | GGUGGUCUUUUCCCAGCAGTT against Msrb3 | 0.793
33 | CGUGAAGGAAACUUUUCAGTT against Prmt9 | -1.45
34 | CCGGGAAACCAACAAAUCATT against Rbmxl1 | 2.19 (active)
35 | GACUCUAAACCUAGCAGCGTT against Basp1 | -2.34 (active)
36 | GCUCUACUGCUUCUUAGUCTT against Olfr965 | -2.4 (active)
37 | GGAAAACACCUACCUGUGGTT against Slc25a3 | -1.48
38 | GGUAUGUCUGCAUAAAUGUTT against Cyp2c38 | 2.74 (active)
39 | GGCUAAAACUGCACAUAAATT against Pyroxd1 | -3.43 (active)
40 | GGGAUGUGAUAGUUCAUAATT against Stil | -0.304
41 | GGCACAAUUUCUUUGAAUCTT against Ophn1 | 0.885
42 | GGUGGCUAUAACAGAGCCUTT against Rdh18-ps | 0.173
43 | GCACGGAGCCAAAUAAUCUTT against Rpl28 | 2.07 (active)
44 | GGUGUUUGUGACUCUGGGUTT against Mc4r | 2.77 (active)

Row | Sequence | z-score
45 | GGGAAGUUUCUUGAAGCACTT against Rfxank | 0.103
46 | GACGAUUCUCUGUUGGUGUTT against Hcrt | 0.577
47 | GGUGAUGGUGAACAAGAAATT against Lgals9 | -0.811
48 | GCCUGAAUAUUGCUAUCACTT against Gpr107 | 2.35 (active)
49 | GGGUUCACAUGGCAUAGUCTT against Zfp1 | -0.0137
50 | GGUUCUAUCUACCUACAGGTT against Igfn1 | 1.78
51 | GGUUAGAAAACAAUAUCAGTT against 9530053A07Rik | 0.88
52 | GGAACUUGGCCUACUUAUGTT against C130071C03Rik | 0.718
53 | GGAUUCAGGAACACGGAGATT against D17H6S53E | 2.29 (active)
54 | GCCCUUACAUAAUAGCUUGTT against Tacr2 | 1.56
55 | GGGACUGCAUACUUAAGUUTT against Amacr | 1.31
56 | GGAAAUGAGCCAGGAUGGUTT against Cdca4 | 0.0601
57 | GGCAGGAAAUUCAUUUUAATT against Zfy2 | -1.43
58 | GGUGAAAAGUCCUGCCAAGTT against Nefh | 0.408
59 | CGUGCUGUAUGGCAAAGUUTT against Bst1 | 0.563
60 | CCAAGCUUAUUGACAAUGATT against Spta1 | 0.213
61 | GGAUUAUGUAGAGGCCCAATT against Gngt2 | -2.63 (active)
62 | GGAAACUGAGCUUAAGAUUTT against Cald1 | 1.2
63 | GCUCUGCUCUUCUGAAGCATT against Dohh | -2.42 (active)
64 | GGUUUUUAGCCUGAGUGAGTT against Olfr688 | -1.8
65 | GGGAAUUUUGAAAAGGCUGTT against Nphp3 | 2.12 (active)
66 | CGGUAAACUGGUUUUACUUTT against Otulin | 1.8

Row | Sequence | z-score
67 | GGAAGAAAAUCUUGAAGCATT against Ddx51 | -0.232
68 | GGUGGGAUGAUCAUAAGUUTT against Ppnr | -0.0428
69 | GGACUUUGAUGUUGAAUGUTT against Rapgef1 | -0.985
70 | GUACGGCAACAUGACCCAGTT against Cd74 | 0.385
71 | GGCCAUCAGAGUCAACUGUTT against Immt | -0.285
72 | GGAACACACAGAGGUUUAUTT against Hacd1 | 1.87
73 | GGAGCUUGAAAUUGUCAUUTT against Magoh | -3.51 (active)
74 | GGUGUCGAGAAGCCUCAAATT against Arhgap24 | -0.617
75 | GCAGCUUUUUGAGGUGUUATT against Slc9a7 | 3.07 (active)
76 | GGUUUUCUCGCUCAGACCATT against Wt1 | 0.352
77 | GCAUAUCGCUUUUGUGAGCTT against E2f6 | 2.31 (active)
78 | GGAAAUGUGGAGAGAAAAUTT against P2ry4 | 1.02
79 | GGGAAAAGAUUCAGCUAGATT against Ntn4 | -1.16
80 | GGUGGGCACUCUGGUUUUUTT against Eif4e | 4.66 (active)
81 | GCCAUCAACAGCAUUUACATT against Glt8d2 | -0.455
82 | CCUGAUAUUCCAUCCUGAATT against Acad10 | -0.626
83 | CCUUGGGACUGACUGUAAGTT against Ptrh2 | -0.887
84 | GGCAUAUCUGAGGUGAAUCTT against Sec23b | -1.57
85 | GGAAUGAAGUCUGUCUUCGTT against Zdhhc7 | 0.648
86 | UGGAUACUCUAUCUCAAGCTT against Serpinb9g | -0.479
87 | GGAUUUGACCGGCUAAUACTT against Snrnp40 | -0.776
88 | GCCUGUGAUCUUUUGUAUCTT against Olfr835 | -0.726

Row | Sequence | z-score
89 | GGGAAAAACUCUGUGUGUATT against Coasy | -0.25
90 | GGAAAGUAACUAAAGGCAATT against Arl8b | 0.274
91 | GCCUUGUAGACCAGUUCUATT against 9530085L02Rik | 2.15 (active)
92 | GGACACAGAUUAAUCAAGATT against Iftap | 0.144
93 | GGUACUAAAUCAAACAUCCTT against Angpt1 | 0.578
94 | CCCAGAAGAGGUUACAUUUTT against Cd200r4 | 0.0312
95 | GGACCAAGGAUGUUCGCUUTT against Cnr2 | 1.14
96 | GGACCAGACGAACAGUGAUTT against Surf2 | 2.28 (active)
97 | GGUCUUAAAGCAUGAGAAGTT against Med8 | 0.541
98 | CCUAAUUUCCUAGAUCUUCTT against Rtp1 | -0.439
99 | GGAAGCUUACAUUGUGAAGTT against Unc5c | -0.735
100 | GGAAACAAAUGAGUGCCUGTT against Bloc1s5 | 2.02 (active)
101 | GGAGAAAAACAUCAUUGAATT against Reck | -0.102
102 | GGCAGCCAAGAGAUUGAAUTT against Suclg2 | 1.09
103 | GGAUUGUUUAUCUGUCUUCTT against Cyp3a44 | -1.05
104 | CCAAUUGCUAAUCCUUUGUTT against Pin1 | 1.52
105 | GGCACAAUUAGCUAAGAAUTT against Abi3bp | -1.87
106 | GCGCGUGACAAGGAGGAUUTT against Ska3 | 1.03
107 | GCAAUCGAGCUGAAACUAGTT against Hat1 | 0.721
108 | CCAACUAAGUGAAAUUCCATT against Aspn | -1.26
